Measurements reported in PubChem BioAssay (NCATS).
Values joined by “and” are separate entries in the source; they are usually repeats but may differ in a detail not shown here. Equal values may be shown once. Inconclusive results are not listed. Some structures have more than one record in an assay (separate samples or runs), and their calls can disagree. Active and inactive are the calls of the source. The call rests on the fitted dose curve; in most records, active means well fitted curve in the direction sought with a large enough effect; inconclusive means small, poorly fitted or top-dose-only effect, or another doubt; inactive means no such curve, though single readings can be large; an effect the other way counts as inactive or inconclusive.

Legend:
HaCat [1] = test: Cytotoxic Profiling of Annotated Libraries Using Quantitative High-Throughput Screening (AID 1296008); details: Five cell lines viability, CellTiter-Glo ATP luminescence, 48-72 h; max response: stronger effect = lower value; further: nearly all actives have a fitted effect of over 60% in size
In short: (§1)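 Cytotoxicity was measured as CellTiter-Glo ATP luminescence, read after 10 min at room temperature. Compound treatment of the cells lasted 48 or 72 hr at 37 degrees Celsius in a qHTS format.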

KB-3-1 = test: as above; details: Five cell lines viability, CellTiter-Glo ATP luminescence, 48-72 h; max response: stronger effect = lower value
In short: as §1

NIH3T3 [2] = test: as above; details: Five cell lines viability, CellTiter-Glo ATP luminescence, 48-72 h; max response: stronger effect = lower value
In short: as §1

HACAT [3] = test: qHTS assay to identify novel small-molecules to repurpose for Merkel cell carcinoma treatment (AID 1296009); details: MCC and control cell lines, CellTiter-Glo viability, 72 h; further: nearly all actives have a fitted effect of over 60% in size
In short: (§2)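 Cell viability, measured as CellTiter-Glo luminescence, was normalized between DMSO and no-cell wells. The cells had been exposed to 8- or 11-point compound dilutions for 72 hr at 37 degree celsius.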

MCC-13 = test: as above; details: MCC and control cell lines, CellTiter-Glo viability, 72 h; series mostly up to 46 µM
In short: as §2

MCC-26 = test: as above; details: MCC and control cell lines, CellTiter-Glo viability, 72 h; series mostly up to 46 µM
In short: as §2

MKL-1 = test: as above; details: MCC and control cell lines, CellTiter-Glo viability, 72 h; series mostly up to 46 µM
In short: as §2

MKL-2 = test: as above; details: MCC and control cell lines, CellTiter-Glo viability, 72 h; series mostly up to 46 µM
In short: as §2

UISO = test: as above; details: MCC and control cell lines, CellTiter-Glo viability, 72 h; series mostly up to 46 µM
In short: as §2

WaGa = test: as above; details: MCC and control cell lines, CellTiter-Glo viability, 72 h; series mostly up to 46 µM
In short: as §2

C33A = test: Primary qHTS to identify gynecologic anti-cancer compounds using libraries of approved drugs and bioactive compounds (AID 1345084); details: Gynecologic cancer cell panel viability, ATPlite luminescence, 48 h; series mostly up to 57.5 µM; further: nearly all actives have a fitted effect of over 55% in size
In short: (§3)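 In this quantitative HTS, cell killing is estimated from loss of ATP-dependent luciferase light. Cells see five compound concentrations over a 48 h exposure.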

CAOV3 = test: as above; details: Gynecologic cancer cell panel viability, ATPlite luminescence, 48 h; series mostly up to 57.5 µM
In short: as §3

CASKI = test: as above; details: Gynecologic cancer cell panel viability, ATPlite luminescence, 48 h; series mostly up to 57.5 µM
In short: as §3

Es-2 = test: as above; details: Gynecologic cancer cell panel viability, ATPlite luminescence, 48 h; series mostly up to 57.5 µM
In short: as §3

HeLa = test: as above; details: Gynecologic cancer cell panel viability, ATPlite luminescence, 48 h; series mostly up to 57.5 µM
In short: as §3

Hek293T [4] = test: as above; details: Gynecologic cancer cell panel viability, ATPlite luminescence, 48 h, control line for the selectivity index; series mostly up to 57.5 µM
In short: as §3

JEG-3 = test: as above; details: Gynecologic cancer cell panel viability, ATPlite luminescence, 48 h; series mostly up to 57.5 µM
In short: as §3

OV90 = test: as above; details: Gynecologic cancer cell panel viability, ATPlite luminescence, 48 h; series mostly up to 57.5 µM
In short: as §3

NIH3T3 [5] = test: qHTS assay to identify novel small-molecules to repurpose for Merkel cell carcinoma treatment (AID 1296009); details: MCC and control cell lines, CellTiter-Glo viability, 72 h; at 44.8 µM (top of the series) unless noted; further: nearly all actives have a fitted effect of over 60% in size
In short: as §2

HEK293T [6] = test: as above; details: MCC and control cell lines, CellTiter-Glo viability, 72 h; at 44.8 µM (top of the series) unless noted
In short: as §2

[7] = at 44.8 µM (top of the series) unless noted
On the % scale 0 is the no-effect control and ±100 the full control effect; potency means the concentration at half of the fitted maximal effect.

OC(Cn1cncn1)(Cn1cncn1)c1ccc(F)cc1F
inactive: max response (HaCat [1]) -29.4% | outcome (HaCat [1]) | max response (KB-3-1) -2.5% and 5.59% | max response (NIH3T3 [2]) -0.561% and -16.4% | outcome (HACAT [3]; [7]) | Potency (MCC-13) | Potency (MCC-26) | Potency (MKL-1) | Potency (MKL-2) | Potency (UISO) | Potency (WaGa) | Potency (C33A) | Potency (CAOV3) | Potency (CASKI) | Potency (Es-2) | Potency (HeLa) | Potency (Hek293T [4]) | Potency (JEG-3) | Potency (OV90)

CCOC(=O)c1ccc(C#Cc2ccc3c(c2)C(C)(C)CCS3)nc1
inactive: outcome (HaCat [1]) | max response (KB-3-1) 5.71% and 0.466% | max response (NIH3T3 [2]) -3.55% | outcome (NIH3T3 [2]) | outcome (HACAT [3]; [7]) | Potency (MCC-13) | Potency (MCC-26) | Potency (MKL-1) | outcome (NIH3T3 [5]) | Potency (UISO) | Potency (WaGa) | Potency (C33A) | Potency (CAOV3) | Potency (CASKI) | Potency (Es-2) | Potency (HeLa) | Potency (Hek293T [4]) | Potency (JEG-3) | Potency (OV90)

COC(c1ccccc1)(c1ccccc1)[C@H](Oc1nc(C)cc(C)n1)C(=O)O
inactive: max response (HaCat [1]) -18.5% and -6.09% | max response (KB-3-1) 0.37% | outcome (KB-3-1) | max response (NIH3T3 [2]) -19.9% | outcome (NIH3T3 [2]) | Potency (MCC-13) | Potency (MKL-1) | Potency (MKL-2) | outcome (NIH3T3 [5]) | Potency (UISO) | Potency (WaGa) | Potency (C33A) | Potency (CAOV3) | Potency (CASKI) | Potency (Es-2) | Potency (HeLa) | Potency (Hek293T [4]) | Potency (JEG-3) | Potency (OV90)

CNS(=O)(=O)Cc1ccc2[nH]cc(CCN(C)C)c2c1
inactive: outcome (HaCat [1]) | max response (KB-3-1) -7.88% and 1.69% | max response (NIH3T3 [2]) -1.5% | outcome (NIH3T3 [2]) | outcome (HACAT [3]; [7]) | outcome (HEK293T [6]) | Potency (MCC-13) | Potency (MCC-26) | Potency (MKL-1) | Potency (MKL-2) | outcome (NIH3T3 [5]) | Potency (UISO) | Potency (WaGa) | Potency (C33A) | Potency (CAOV3) | Potency (CASKI) | Potency (Es-2) | Potency (Hek293T [4]) | Potency (JEG-3) | Potency (OV90)

CCCc1cc(C(N)=S)ccn1
inactive: max response (HaCat [1]) 0.608% | outcome (HaCat [1]) | max response (KB-3-1) -1.25% and 6.29% | max response (NIH3T3 [2]) -7.14% and -4.81% | outcome (HACAT [3]; [7]) | Potency (MCC-13) | Potency (MKL-1) | Potency (MKL-2) | Potency (UISO) | Potency (WaGa) | Potency (C33A) | Potency (CAOV3) | Potency (CASKI) | Potency (Es-2) | Potency (Hek293T [4]) | Potency (JEG-3) | Potency (OV90)

C[C@@H](CN1CC(=O)NC(=O)C1)N1CC(=O)NC(=O)C1
inactive: max response (HaCat [1]) -7.01% | max response (KB-3-1) 7.8% | Potency (MCC-13) | Potency (MCC-26) | Potency (MKL-2) | Potency (UISO) | Potency (C33A) | Potency (CAOV3) | Potency (CASKI) | Potency (Es-2) | Potency (Hek293T [4]) | Potency (JEG-3) | Potency (OV90)
active: Potency (HaCat [1]) 23.5 µM | Potency (NIH3T3 [2]) 0.187 µM
inactive and 3.72 µM (active): Potency (WaGa)
inactive and 5.9 µM (active): Potency (MKL-1)

NC1(c2ccc(-c3nc4ccn5c(=O)[nH]nc5c4cc3-c3ccccc3)cc2)CCC1
active: Potency (HaCat [1]) 25.9 µM | Potency (KB-3-1) 16.4 µM | Potency (MKL-1) 20.9 µM | Potency (MKL-2) 13.3 µM | Potency (UISO) 13.2 µM | Potency (WaGa) 16.6 µM and 26.6 µM | Potency (Hek293T [4]) 3.55 µM | Potency (OV90) 2 µM
inactive: max response (HaCat [1]) -15.1% | max response (NIH3T3 [2]) -6.67% | Potency (MCC-13) | Potency (MCC-26) | Potency (C33A) | Potency (CAOV3) | Potency (Es-2) | Potency (HeLa)

CCN[C@H]1C[C@H](C)S(=O)(=O)c2sc(S(N)(=O)=O)cc21
inactive: max response (HaCat [1]) -6.44% | outcome (HaCat [1]) | max response (KB-3-1) 1.27% and -0.756% | max response (NIH3T3 [2]) 0.236% and 2.34% | outcome (HACAT [3]; [7]) | outcome (HEK293T [6]) | Potency (MCC-13) | Potency (MCC-26) | Potency (MKL-1) | Potency (MKL-2) | Potency (UISO) | Potency (WaGa) | Potency (C33A) | Potency (CASKI) | Potency (Es-2) | Potency (HeLa) | Potency (Hek293T [4]) | Potency (JEG-3) | Potency (OV90)

CCN(C)C(=O)Oc1cccc([C@H](C)N(C)C)c1
inactive: max response (HaCat [1]) -4.32% | outcome (HaCat [1]) | max response (KB-3-1) 1.39% and 1.13% | max response (NIH3T3 [2]) 1.74% and -5.17% | outcome (HACAT [3]; [7]) | outcome (HEK293T [6]) | Potency (MCC-13) | Potency (MCC-26) | Potency (MKL-1) | Potency (MKL-2) | Potency (UISO) | Potency (WaGa) | Potency (C33A) | Potency (CAOV3) | Potency (CASKI) | Potency (Es-2) | Potency (Hek293T [4]) | Potency (JEG-3) | Potency (OV90)

CCN(CC)CCn1c(=O)c(Cc2ccc(OC)cc2)nc2ccccc21
inactive: max response (HaCat [1]) -7.99% | max response (KB-3-1) -9.16% | outcome (KB-3-1) | outcome (NIH3T3 [2]) | Potency (MCC-13) | Potency (MCC-26) | Potency (MKL-1) | Potency (MKL-2) | outcome (NIH3T3 [5]) | Potency (UISO) | Potency (WaGa)

CN1CCN(c2c(F)cc3c(=O)c(C(=O)O)cn4c3c2OCN4C)CC1
inactive: outcome (HaCat [1]) | max response (KB-3-1) -7.62% | outcome (KB-3-1) | max response (NIH3T3 [2]) 2.5% and 4.99% | outcome (HACAT [3]; at 17.4 µM (top of the series)) | outcome (HACAT [3]; at 44.8 µM (top of the series)) | outcome (HEK293T [6]) inactive [at 17.4 µM] | Potency (MCC-13) | Potency (MCC-26) | Potency (MKL-1) | Potency (MKL-2) | Potency (UISO) | Potency (WaGa) | Potency (C33A) | Potency (CAOV3) | Potency (CASKI) | Potency (Es-2) | Potency (HeLa) | Potency (Hek293T [4]) | Potency (JEG-3) | Potency (OV90)

Cc1oc(=O)oc1CN1CCN(c2cc3c(cc2F)c(=O)c(C(=O)O)c2n3C(C)S2)CC1 (stereo not drawn)
inactive: outcome (HaCat [1]) | max response (KB-3-1) 23.6% | outcome (KB-3-1) | max response (NIH3T3 [2]) -0.29% | outcome (NIH3T3 [2]) | outcome (HACAT [3]; [7]) | Potency (MCC-13) | Potency (MCC-26) | Potency (MKL-1) | Potency (MKL-2) | outcome (NIH3T3 [5]) | Potency (UISO) | Potency (WaGa) | Potency (C33A) | Potency (CAOV3) | Potency (CASKI) | Potency (Es-2) | Potency (HeLa) | Potency (Hek293T [4]) | Potency (JEG-3) | Potency (OV90)
